Compounds with a hit are over-represented: about 9.5% of the library has one in this group of screens.
Tau fibril FP: blocks human tau fibril formation measured by polarization. P10636. hit rate 0.39% among 280,000. Potency, µM (titrated, usually from 57.7 µM), inactives show at the top dose activity, negative = inhibition, hits mostly inhibitors. K18 P301L tau heparin fibrillization, Alexa594 FP, 6 h; further: nearly all actives have a fitted effect of over 55% in size
Target sequence (P10636 561-689 P618L limits assumed): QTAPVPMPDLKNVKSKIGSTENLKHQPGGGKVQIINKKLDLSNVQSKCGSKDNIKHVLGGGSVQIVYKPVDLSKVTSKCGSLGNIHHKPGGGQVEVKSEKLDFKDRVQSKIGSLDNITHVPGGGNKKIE
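Human tau K18 […] P301L fragment, 15 uM unlabeled plus 0.24 uM Alexa 594-labeled tau (final), with compound and 20 uM heparin in 100 mM sodium acetate pH 7; 6 hr at 37 C, then Alexa 594 FP read.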
NPSR antagonist: antagonists of human neuropeptide S receptor cAMP signaling; CHO-NPSR cells, cAMP TR-FRET, antagonist mode; Potency, µM (top dose mostly 38.3 µM), without a hit: at the top dose activity change, negative = inhibition, usual class: inhibitors; hit rate 1% among 220,000; further: nearly all actives have a fitted effect of over 50% in size
Tau ThT inhib: blocks human tau fibril formation measured by thioflavin T; P10636; recombinant tau K18 P301L, heparin-induced fibrillization, ThT fluorescence; Potency, µM (series often up to 57.4 µM), for the others: top-dose activity, negative = inhibition, actives largely listed as inhibitors; hit rate 2.1% among 270,000; AID 1460; further: nearly all actives have a fitted effect of over 55% in size
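Heparin-induced fibrillization of the P301L-mutant K18 repeat-domain fragment of human tau was followed by ThT binding in quantitative high-throughput format.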
Tau fluor counter: counter-screen for tau fibril formation inhibitors | hit rate 0.93% among 280,000 | Potency, µM (highest dose often 57.7 µM), for the others: at the highest dose activity change, negative = decrease | tau K18 P301L (four-repeat tau fragment) Alexa594 fluorescence, heparin fibrillization; further: nearly all actives have a fitted effect of over 55% in size
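Human K18 P301L tau (15 uM unlabeled plus 0.24 uM Alexa 594-labeled, final) in 100 mM sodium acetate pH 7 was mixed with compound and 20 uM heparin and incubated 6 hr at 37 C.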
ALDH1A1 inh: inhibitors of human aldehyde dehydrogenase 1A1. P00352. Purified ALDH1A1, NADH fluorescence, propionaldehyde substrate. Potency, µM (doses to about 75.3 µM), inactives show top-dose activity, negative = inhibition, actives largely listed as inhibitors. hit rate 7.3% among 220,000. AID 1030; active means well fitted inhibition curve with a large enough effect, not every such curve was filed as active; inconclusive means small, poorly fitted or top-dose-only effect, or another doubt; inactive means no such curve, though single readings can be large or run the other way;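 further: plate controls were no enzyme wells and a reference inhibitor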
HPGD inh: HPGD (human) dehydrogenase inhibition. purified HPGD, NADH fluorescence kinetic, PGE2 substrate. Potency, µM, inactives show at the top dose activity change, negative = inhibition, usual class: inhibitors. hit rate 4.3% among 150,000. AID 894; active means well fitted inhibition curve with a large enough effect, not every such curve was filed as active; inconclusive means small, poorly fitted or top-dose-only effect, or another doubt; inactive means no such curve, though single readings can be large or run the other way
Target sequence (P15428 whole entry, looked up): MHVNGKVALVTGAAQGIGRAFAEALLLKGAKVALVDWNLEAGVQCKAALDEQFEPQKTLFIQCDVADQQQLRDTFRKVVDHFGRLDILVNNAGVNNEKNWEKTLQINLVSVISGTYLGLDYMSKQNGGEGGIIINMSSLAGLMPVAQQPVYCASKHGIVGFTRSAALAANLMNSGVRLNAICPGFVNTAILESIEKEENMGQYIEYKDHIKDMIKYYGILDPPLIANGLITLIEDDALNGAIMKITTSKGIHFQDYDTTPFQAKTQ
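20 nM HPGD preincubated 15 min at room temperature with compound in 50 mM Tris-HCl pH 8, 0.01% Tween 20. Started with 1 mM NAD+ and 30 uM prostaglandin E2; NADH fluorescence (360/450 nm) read 5 times over 30-s intervals, last minus first.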
* = called active by the depositor; ? = inconclusive; . = not tested or not shown; [ ] = another dose, or the depositor's remark. Unless noted, the call rests on the fitted dose curve; in most records, active means well fitted curve in the direction sought with a large enough effect; inconclusive means small, poorly fitted or top-dose-only effect, or another doubt; inactive means no such curve, though single readings can be large; an effect the other way counts as inactive or inconclusive. Unless noted, on the % scale 0 is the no-effect control and ±100 the full control effect; potency means the concentration at half of the fitted maximal effect.

SMILES	Tau fibril FP	NPSR antagonist	Tau ThT inhib	Tau fluor counter	ALDH1A1 inh	HPGD inh
O=C(NCC1CCCO1)c1cccc(N2CCCC2=O)c1 (stereo unspecified)	-13.0%	-6.8%[46.1 µM]	-5.5%	-4.6%	4.0%	-19.1%
CC(C)C(=O)N(c1cc2sc(=O)oc2c2ccccc12)S(=O)(=O)c1cccs1	?	?	15.8µM*	?	-8.2%	-23.2%
COc1ccc(-c2cn3cccnc3n2)cc1NC(=O)Nc1cc(C)ccc1C	-3.3%	.	?	?	.	.
CC1(C2CC2)NC(=O)N(CC(=O)Nc2ccccc2-c2ccccc2)C1=O (stereo unspecified)	3.4%	26.7%	-2.7%	-5.6%	17.8µM*	.
Cc1nc(-c2cccc(NS(C)(=O)=O)c2)cs1	7.3%	-3.6%[46.1 µM]	-7.7%	-4.1%	4.3%	-24.2%
CCOc1ncccc1C(=O)N1CCCSC1=Nc1ccc(C(C)=O)cc1	-6.2%	-4.9%	-2.3%	0.8%	-14.1%	.
COc1ccccc1N1CCN(C(=O)c2oc3ccccc3c2N)CC1	?	.	-17.3%	-28.0%	.	.
CCCCN1CCc2nc(Nc3ccc(OC)cc3OC)ncc2C1	9.7%	.	-8.4%	-7.7%	.	.
COc1ccc(S(=O)(=O)NCC2CCCN(CC(C)(C)C)C2)cc1 (stereo unspecified)	-0.9%	-18.1%	-11.4%	-10.6%	20µM*	.
Cc1ccc(Cl)cc1NC(=O)N(C)CCO	?	-3.6%	2.9%	-2.0%	-1.0%	.
CCCCCCCCOc1ccc(C(=O)O)cc1	.	.	.	.	15.3%	-11.2%
CCn1c(C)nc2cc(C(=O)N/N=C/c3ccc(N4CCOCC4)cc3)ccc21	4.5%	-10.9%	8.91µM*	-20.5%	?	.
COc1cc(O)c(CC=C(C)C)c(O)c1C(=O)CCc1ccc(O)cc1	15.8µM*	-26.5%	-3.1%	?	.	.
CC(=O)Nc1ccc(NC(=O)CSc2ccc(-c3ccco3)nn2)cc1	-15.8%	4.6%	?	-12.3%	7.08µM*	.
CC1CCN(C(=O)c2ccc3c(c2NCCO)C(=O)c2ccccc2C3=O)CC1	2.5%	-16.3%[46.1 µM]	?	?	?	22.4µM*
COc1ccc(Nc2oc(COc3ccc(C)cc3)nc2C#N)cc1	6.1%	-20.9%[46.1 µM]	?	?	?	25.1µM*
O=C(COC(=O)CCN1C(=O)c2ccccc2C1=O)Nc1ccc(S(=O)(=O)N2CCCC2)cc1	-5.0%	-10.4%[46.1 µM]	-1.8%	4.5%	5.01µM*	-13.8%
Cn1cnnc1SCC(=O)N1N=C2/C(=C/c3ccco3)CCCC2C1c1ccco1 (stereo unspecified)	-2.7%	-17.3%[46.1 µM]	-7.3%	1.1%	15.8µM*	?
CCOc1ccc(S(=O)(=O)N(CC(=O)N/N=C/c2ccc(-c3ccc([N+](=O)[O-])cc3)o2)c2ccccc2)cc1	2.7%	-8.8%[46.1 µM]	?	?	25.1µM*	-21.3%
COC(=O)C1=C(C)N(c2cc(C)cc(C)c2)/C(=C/c2ccc(O)cc2)C1=O	1.6%	-53.9%	31.6µM*	-20.1%	-9.5%	.
CN(C(=O)Cc1noc2ccccc12)c1ccccc1	3.3%	5.9%	-1.8%	-2.4%	-1.0%	-13.3%
O=C1NC[C@H](c2ccccc2)N1	-7.2%	.	2.4%	-2.1%	-9.0%	-16.5%
O=C(CN1CCCCC1)Nc1ccc(S(=O)(=O)N2CCCCCC2)cc1	-4.8%	-1.0%[46.1 µM]	2.1%	1.3%	0.6%	-1.3%
Cc1cc(C)nc(NS(=O)(=O)c2ccc(Br)s2)c1	-7.2%	-18.2%[46.1 µM]	-2.6%	-9.9%	25.1µM*	?
CCCn1c(SCC(=O)c2ccc3c(c2)OCCO3)nnc1-c1ccco1	2.7%	-7.4%[46.1 µM]	-7.9%	-5.0%	-5.9%	-3.1%
Cc1ccc(C(=O)CSc2ncnc3ccccc23)o1	?	2.4%	?	-20.6%	?	.

High-throughput results from PubChem.
